Data on 31 compounds can be found in PubChem BioAssay AID1851 (National Center for Advancing Translational Sciences (NCATS), 2009).

The structures appear in SMILES notation. Several values for one entry are separate records, joined by “and”; a condition that tells them apart may be missing. Identical values can stand only once. Out of some 16,000 compounds screened, about 5,800 (36%) were called active. About 23% were inconclusive and are not listed. Calls follow the shape of the dose curve; as a rule, active = well fitted curve in the direction sought with a large enough effect; inconclusive = small, poorly fitted or top-dose-only effect, or effect the other way; inactive = no such curve, though single readings can be large or run the other way. This is one part of the list.

A word on the AC50: it is the concentration giving half of the maximal activity seen.
% is scaled to controls: 0 for no effect and ±100 for the full control effect.

This test deals with Cytochrome P450 2C19 (Homo sapiens) (UniProt P33261). Put plainly: Cytochrome panel assay with activity outcomes. To be noted: recombinant CYP, pro-luciferin dealkylation, luminescence, p450-cyp2c19; series mostly up to 57.1 µM; activity, negative = inhibition: at the top concentration.
Sequence of Cytochrome P450 2C19 (Homo sapiens) (P33261 whole entry, looked up): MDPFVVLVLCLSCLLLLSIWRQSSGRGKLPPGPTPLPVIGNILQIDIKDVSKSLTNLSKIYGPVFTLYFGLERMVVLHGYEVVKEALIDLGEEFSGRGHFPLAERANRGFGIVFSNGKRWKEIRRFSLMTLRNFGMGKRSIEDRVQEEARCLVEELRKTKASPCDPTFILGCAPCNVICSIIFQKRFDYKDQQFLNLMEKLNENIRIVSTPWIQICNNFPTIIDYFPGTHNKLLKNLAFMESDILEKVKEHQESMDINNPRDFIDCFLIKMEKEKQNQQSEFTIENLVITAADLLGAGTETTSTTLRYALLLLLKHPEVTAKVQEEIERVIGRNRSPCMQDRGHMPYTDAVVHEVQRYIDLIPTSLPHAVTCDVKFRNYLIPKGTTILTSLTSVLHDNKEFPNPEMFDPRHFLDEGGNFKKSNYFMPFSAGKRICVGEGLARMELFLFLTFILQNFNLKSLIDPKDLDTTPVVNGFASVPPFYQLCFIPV
On to `CCc1ccc(N2CC(C)Cn3c2nc2c3c(=O)n(CCN3CCOCC3)c(=O)n2C)cc1` (stereo unspecified), for which the “activity, negative = inhibition” value was 8.95% (inactive).

As to `COC(=O)C1CSC(C(=O)OC)N1C(=O)Nc1c(C)cccc1C` (stereo unspecified), the AC50 is 7.94 µM (active). Take `Cc1nc(Cl)c(C#N)cc1-c1ccccc1`: the concentration at half-maximal activity (AC50) is 5.62 µM (active). Take `CC1CCN(CC(=O)N2c3ccccc3Sc3cc4ccccc4cc32)CC1`: the half-maximal activity concentration (AC50) is 3.16 µM (active). The same measure, in the same setting: in the case of `COc1ccc2nc(NCN3C(=O)c4ccccc4C3=O)sc2c1` it was 2.51 µM (active); in that of `CN(C)c1ccc(-c2cc(Nc3ccc(F)cc3)ncn2)cc1`, 2 µM (active). `CN1CCN(c2ncc3nc(-c4cc(F)cc(F)c4)c(=O)n(CCc4ccccc4)c3n2)CC1`: the “activity, negative = inhibition” value is -7.74% (inactive).

With `CCOC(=O)c1nc(N)sc1C(=O)OCC`, the “activity, negative = inhibition” value was 24.2% (inactive).

As for `C/C(CCN1CCc2nc(-c3ccccc3)c(-c3ccccc3)cc2C1)=N\O[C@@H](C)c1cn([C@H](CO)Cc2ccccc2)nn1`, the activity, negative = inhibition is -17.8% [at 11.4 µM] (inactive) and -16.4% [at 11.4 µM] (inactive).

Consider `CN(C(=S)NC(=O)c1ccccc1Br)C1CCCCC1`, for which the AC50 was 7.94 µM (active).

On to `c1ccc(-c2nnn(CCN3CCCCC3)n2)cc1`, for which the AC50 is 1.26 µM (active).

For the compound `O=[N+]([O-])c1cccc(/C=N/Nc2cc(Cl)nc(-c3ccccc3)n2)c1`, the AC50 was 2 µM (active). As to `COCCn1c(=O)cnc2cnc(Nc3ccccc3)nc21`, the “activity, negative = inhibition” value is -14.5% (inactive). As for `Cc1ccc(C(=O)C(OC(=O)CCC(=O)Nc2cccc(C)c2)c2ccccc2)cc1` (stereo unspecified), the AC50 is 11.2 µM (active). Regarding `COc1ccc2c(c1)CCC1[C@@H]2CCC2(C)[C@@H](NCCCCCCN3C(=O)C=CC3=O)CC[C@@H]12` (stereo partly specified), the “activity, negative = inhibition” value was -26.3% (inactive). On the same count and under the same terms, the value for `O=C(O)C[C@H](Cc1ccc2c(c1)OCO2)C(=O)O` was -29% [at 11.4 µM] (inactive); that for `CN1CCN(c2ncncc2-c2cccnc2)CC1` was 25.5% (inactive). As to `CCOC(=O)NC(=O)CSc1nc2ccc(OCC)cc2[nH]1`, the AC50 was 14.1 µM (active). With `CCOC(=O)N1CCN(C(=O)CSCc2nc(-c3ccccc3F)oc2C)CC1`, the AC50 is 31.6 µM (active). With `CCOC(=O)c1c(-c2cccc(C)c2)csc1NC(=O)c1c(-c2ccccc2)noc1C`, the “activity, negative = inhibition” value was -30% (inactive). On to `CN1CCN(CC(=O)N2c3ccccc3Sc3cc4ccccc4cc32)CC1`, for which the “activity, negative = inhibition” value was -1.84% [at 11.4 µM] (inactive). On to `COc1ccc(C(=O)CN2CCN(c3ccc(F)cc3)CC2)cc1OC`, for which the half-maximal activity concentration (AC50) is 14.1 µM (active).

In the case of `N[C@@]1(C(=O)O)CN[C@H](C(=O)O)C1`, the “activity, negative = inhibition” value was -7.35% (inactive). For `O=C(CSc1c[nH]c2ccccc12)N1CCOCC1`, the half-maximal activity concentration (AC50) was 1.58 µM (active). For the compound `CC(=O)N[C@H](c1ccccc1)[C@@]1(C)C[C@@H]1[C@@H](C)C(=O)Nc1ccc2ccccc2c1`, the AC50 is 5.01 µM (active). Take `CC1=NN(c2ccccc2)C(=O)/C1=C\N1CC(C)OC(C)C1` (stereo unspecified): the “activity, negative = inhibition” value is 19.4% (inactive). On the same count and under the same terms, in the case of `CC[C@@]1(O)C(=O)COc2c1cc1n(c2=O)Cc2c-1nc1cccc(C(C)C)c1c2[Si](C)(C)C` it was 27.7% (inactive); in that of `CN(C)Cc1ccccc1-c1ccc2ncnc(N(C)C)c2c1`, -8.91% (inactive); in that of `COC(=O)N1CCC2(CCN(Cc3cc(C(F)(F)F)cc(C(F)(F)F)c3)CC2)CC1`, -39% (inactive).

As for `Cc1cccc(OCCn2c(-c3ccco3)nc3ccccc32)c1`, the AC50 is 1.58 µM (active).

In the case of `Cn1c(SCC(=O)NC2CC2)nnc1-c1cccc(NC(=O)c2ccccc2F)c1`, the AC50 result was “inactive”.
